# According to PubChem BioAssay (NCATS):
# Records with an inconclusive call do not appear. The source made the active and inactive calls. Calls come from the whole dose curve; as a rule, active = well fitted curve in the direction sought with a large enough effect; inconclusive = small, poorly fitted or top-dose-only effect, or another doubt; inactive = no such curve, though single readings can be large; an effect the other way counts as inactive or inconclusive.
# Target: Phospholipid hydroperoxide glutathione peroxidase GPX4 (Homo sapiens) (UniProt P36969)
# Experiment: Primary qHTS Assay for Inhibitors of Recombinant Selenoprotein Glutathione Peroxidase 4 (GPX4) (AID 1845192); note: nearly all actives have a fitted effect of over 65% in size; for activity change, negative = inhibition: % is set by controls: 0 for no effect and ±100 for the full control effect
# Conditions: recombinant GPX4, GR-coupled NADPH fluorescence, 15 min; series mostly up to 50 µM; activity change, negative = inhibition: at the top concentration
# Outline: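 GR-coupled assay: recombinant GPX4 preincubated 30 min with compound at room temperature; final 200 nM GPX4, 1 mM GSH, 0.5 mM cumene hydroperoxide, 0.5 mM NADPH, 100 nM GR, 0.01% BSA, pH 7.5 Tris. NADPH fluorescence (340/450 nm) read at 0 and 15 min.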
# Chain of Phospholipid hydroperoxide glutathione peroxidase GPX4 (Homo sapiens) (P36969 whole entry, looked up): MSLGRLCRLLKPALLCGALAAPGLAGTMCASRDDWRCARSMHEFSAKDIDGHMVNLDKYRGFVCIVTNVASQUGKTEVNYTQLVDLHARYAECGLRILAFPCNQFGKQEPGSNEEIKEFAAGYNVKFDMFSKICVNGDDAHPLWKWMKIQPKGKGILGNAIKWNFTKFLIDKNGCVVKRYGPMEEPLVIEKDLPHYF
Compound,outcome,"activity change, negative = inhibition",Potency
N=C(N)c1ccc2cc(OC(=O)c3ccc(N=C(N)N)cc3)ccc2c1,inactive,,
Cn1c(NCCN(CCO)CCCc2ccc([N+](=O)[O-])cc2)cc(=O)n(C)c1=O,,-17.3% (inactive),
C[C@@H](N)C1CCC(C(=O)Nc2ccncc2)CC1 (some centres undefined),,,inactive
Cc1c(C(=O)NN2CCCCC2)nn(-c2ccc(Cl)cc2Cl)c1-c1ccc(Cl)cc1,,,inactive
Cc1cc(Cl)ccc1OCCCC(=O)NO,,,inactive
CC(C)Oc1ccc2c(=O)c(-c3ccccc3)coc2c1,,,inactive
CCOC(=O)C(C)Oc1cccc2c(=O)n(CC(=O)Nc3ccc4c(c3)OCCO4)ccc12 (centres undefined),,,inactive
CCN(CC)CCOc1ccc(Cc2ccccc2)cc1,inactive,,
Cc1cccc(C)c1OCC(=O)N[C@@H](Cc1ccccc1)[C@@H](O)C[C@H](Cc1ccccc1)NC(=O)[C@H](C(C)C)N1CCCNC1=O,,-10.9% (inactive),
CCc1nc(N)nc(N)c1-c1ccc(Cl)cc1,,,inactive
COc1cc(C(C)=O)ccc1OCCCN1CCC(c2noc3cc(F)ccc23)CC1,,-3.22% (inactive),
c1ccc2[nH]c(-c3cscn3)nc2c1,,,inactive
Clc1ccc(C(Cn2ccnc2)OCc2ccsc2Cl)c(Cl)c1 (centres undefined),,-2.81% (inactive),
O=C(CCc1ccc(O)cc1)c1c(O)cc(O)cc1O,,-13.9% (inactive),
O=C1NC(=O)C(c2ccccc2[N+](=O)[O-])=C1Nc1ccc(O)c(Cl)c1,,-21.2% (inactive),
CC1(C)NC(=O)N(c2ccc([N+](=O)[O-])c(C(F)(F)F)c2)C1=O,,,inactive
Cc1ccc(S(=O)(=O)NC(=O)NN2CC3CCCC3C2)cc1 (centres undefined),,,inactive
Clc1ccc(C(Cn2ccnc2)OCc2ccc(Sc3ccccc3)cc2)c(Cl)c1 (centres undefined),,-14.8% (inactive),
COc1c2occc2cc2ccc(=O)oc12,,,inactive
O=C(O)c1cc(=O)c2c(OCC(O)COc3cccc4oc(C(=O)O)cc(=O)c34)cccc2o1,,,inactive
S=c1nc[nH]c2nc[nH]c12,,-3.2% (inactive),
COCCCN1CCC(NC(=O)c2cc(Cl)c(N)c3c2OCC3)CC1,,,inactive
CC(C)[C@H](N)C(=O)OCCOCn1cnc2c(=O)[nH]c(N)nc21,,,inactive
Cc1ccc(C(=O)c2cc(O)c(O)c([N+](=O)[O-])c2)cc1,,-26% (inactive),
COc1cc2nc(N3CCN(C(=O)C4CCCO4)CC3)nc(N)c2cc1OC (centres undefined),inactive,,

# Test system: not listed separately
# Experiment: Quantitative High-Throughput drug screen in 47 multiple myeloma cell lines against the NCATS MIPE library collection: FR4_PLB cell viability assay (AID 1918924; note: nearly all actives have a fitted effect of over 35% in size; note: potency is the fitted concentration of half-maximal effect)
# Conditions: FR4_PLB myeloma cells viability, CellTiter-Glo ATP, 48 h; series mostly up to 45.8 µM; viability (% of DMSO control): at the top concentration
# Outline: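 Inhibition of cell viability is measured here. Each line was plated at 500 cells per well, treated with MIPE 4.0 drugs, kept 48 hours at 37C, then assayed for ATP content by CellTiter-Glo luminescence.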
Compound,viability (% of DMSO control),Potency
O=C(CS(=O)Cc1ccco1)NCC=CCOc1cc(CN2CCCCC2)ccn1 (centres undefined),143% (inactive),
NC(=NCc1ccccc1)NC(=O)c1nc(Cl)c(N)nc1N,111% (inactive),
C=CCc1cc(OC)c(O)c(C(=O)NCCO)c1,124% (inactive),
Cc1cc(=O)c2c(O)c3c(O)cc(=O)c4c3c3c(cc(O)c1c23)C(C)(C)C=4O,,13.2 µM (active)
COCCCOc1ccnc(CS(=O)c2nc3ccccc3[nH]2)c1C (centres undefined),101% (inactive),
CCOC(=O)c1c(C)n(C)c2ccc(O)cc12,111% (inactive),
COC(=O)C1=C(C)NC(C)=C(C(=O)OCCCN2CCC(c3ccccc3)(c3ccccc3)CC2)C1c1cccc([N+](=O)[O-])c1 (centres undefined),105% (inactive),
C[C@H](Cn1cnc2c(N)ncnc21)OCP(=O)(O)O,100% (inactive),
CN(C)c1ccc(O)c2c1C[C@H]1C[C@H]3[C@H](N(C)C)C(=O)C(C(N)=O)=C(O)[C@@]3(O)C(=O)C1=C2O,,20.9 µM (active)
C[C@]12CCC(=O)C=C1CC[C@@H]1[C@H]2[C@@H](O)C[C@@]2(C)[C@H]1CC[C@]2(O)C(=O)CO,102% (inactive),
N=C(N=C(N)N)N1CCOCC1,115% (inactive),

# Test system: not listed separately
# Experiment: Quantitative High-Throughput drug screen in 47 multiple myeloma cell lines against the NCATS MIPE library collection: Delta47_JCRB cell viability assay (AID 1918925; note: nearly all actives have a fitted effect of over 45% in size; note: potency is the fitted concentration of half-maximal effect)
# Conditions: Delta47 myeloma viability, CellTiter-Glo ATP, 48 h; series mostly up to 45.8 µM; viability (% of DMSO): at the top concentration
# Outline: (§1)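 We plated 500 myeloma cells per well, pinned in MIPE 4.0 compounds, and incubated for 48 hours at 37C. ATP was then quantified with CellTiter-Glo, with DMSO and media-only wells defining 100% and 0%.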
Compound,Potency,viability (% of DMSO)
CCCCCCCCOc1ccccc1C(=O)Nc1ccc(C(=O)OCC[N+](C)(CC)CC)cc1,18.7 µM (active),
NC(=NCc1ccccc1)NC(=O)c1nc(Cl)c(N)nc1N,6.62 µM (active),
C=CCc1cc(OC)c(O)c(C(=O)NCCO)c1,,110% (inactive)
Cc1cc(=O)c2c(O)c3c(O)cc(=O)c4c3c3c(cc(O)c1c23)C(C)(C)C=4O,0.372 µM (active),
COCCCOc1ccnc(CS(=O)c2nc3ccccc3[nH]2)c1C (centres undefined),,79.7% (inactive)
Cc1ccc(S(=O)(=O)NC(=O)NN2CC3CCCC3C2)cc1 (centres undefined),18.7 µM (active),
C[C@H](Cn1cnc2c(N)ncnc21)OCP(=O)(O)O,,130% (inactive)
Cc1ccc(C(=O)c2cc(O)c(O)c([N+](=O)[O-])c2)cc1,26.4 µM (active),
N=C(N=C(N)N)N1CCOCC1,,124% (inactive)

# Test system: not listed separately
# Experiment: Quantitative High-Throughput drug screen in 47 multiple myeloma cell lines against the NCATS MIPE library collection: EJM_DSMZ cell viability assay (AID 1918926; note: nearly all actives have a fitted effect of over 30% in size; note: potency is the fitted concentration of half-maximal effect)
# Conditions: EJM myeloma cell viability, CellTiter-Glo ATP, 48 h; series mostly up to 45.8 µM; viability, % of control: at the top concentration
# Outline: as §1
Compound,Potency,"viability, % of control"
N=C(N)c1ccc2cc(OC(=O)c3ccc(N=C(N)N)cc3)ccc2c1,18.7 µM (active),
Cn1c(NCCN(CCO)CCCc2ccc([N+](=O)[O-])cc2)cc(=O)n(C)c1=O,,87.7% (inactive)
C[C@@H](N)C1CCC(C(=O)Nc2ccncc2)CC1 (some centres undefined),,103% (inactive)
Cc1c(C(=O)NN2CCCCC2)nn(-c2ccc(Cl)cc2Cl)c1-c1ccc(Cl)cc1,,83.3% (inactive)
Cc1cc(Cl)ccc1OCCCC(=O)NO,0.296 µM (active),
O=C(CS(=O)Cc1ccco1)NCC=CCOc1cc(CN2CCCCC2)ccn1 (centres undefined),,90.9% (inactive)
CC(C)Oc1ccc2c(=O)c(-c3ccccc3)coc2c1,,84.1% (inactive)
CCOC(=O)C(C)Oc1cccc2c(=O)n(CC(=O)Nc3ccc4c(c3)OCCO4)ccc12 (centres undefined),,103% (inactive)
NC(=NCc1ccccc1)NC(=O)c1nc(Cl)c(N)nc1N,,113% (inactive)
CCc1nc(N)nc(N)c1-c1ccc(Cl)cc1,,112% (inactive)
C=CCc1cc(OC)c(O)c(C(=O)NCCO)c1,,108% (inactive)
Cc1cc(=O)c2c(O)c3c(O)cc(=O)c4c3c3c(cc(O)c1c23)C(C)(C)C=4O,14.8 µM (active),
COc1cc(C(C)=O)ccc1OCCCN1CCC(c2noc3cc(F)ccc23)CC1,,86.7% (inactive)
Clc1ccc(C(Cn2ccnc2)OCc2ccsc2Cl)c(Cl)c1 (centres undefined),14.8 µM (active),
O=C1NC(=O)C(c2ccccc2[N+](=O)[O-])=C1Nc1ccc(O)c(Cl)c1,,84.9% (inactive)
CC1=C(C(=O)O)N2C(=O)[C@@H](NC(=O)[C@H](N)C3=CCC=CC3)[C@H]2SC1,,112% (inactive)
COCCCOc1ccnc(CS(=O)c2nc3ccccc3[nH]2)c1C (centres undefined),,79.3% (inactive)
CNC[C@@H](O)[C@@H](O)[C@H](O)[C@H](O)CO,,111% (inactive)
CCOC(=O)c1c(C)n(C)c2ccc(O)cc12,,105% (inactive)
COc1c2occc2cc2ccc(=O)oc12,,97.6% (inactive)
O=C(O)c1cc(=O)c2c(OCC(O)COc3cccc4oc(C(=O)O)cc(=O)c34)cccc2o1,,89.3% (inactive)
S=c1nc[nH]c2nc[nH]c12,,89.6% (inactive)
COC(=O)C1=C(C)NC(C)=C(C(=O)OCCCN2CCC(c3ccccc3)(c3ccccc3)CC2)C1c1cccc([N+](=O)[O-])c1 (centres undefined),,102% (inactive)
C[C@H](Cn1cnc2c(N)ncnc21)OCP(=O)(O)O,,127% (inactive)
CC(C)[C@H](N)C(=O)OCCOCn1cnc2c(=O)[nH]c(N)nc21,,106% (inactive)
CN(C)c1ccc(O)c2c1C[C@H]1C[C@H]3[C@H](N(C)C)C(=O)C(C(N)=O)=C(O)[C@@]3(O)C(=O)C1=C2O,14.8 µM (active),
C[C@]12CCC(=O)C=C1CC[C@@H]1[C@H]2[C@@H](O)C[C@@]2(C)[C@H]1CC[C@]2(O)C(=O)CO,,101% (inactive)
COc1cc2nc(N3CCN(C(=O)C4CCCO4)CC3)nc(N)c2cc1OC (centres undefined),,96.2% (inactive)
N=C(N=C(N)N)N1CCOCC1,,111% (inactive)
